Data as given in PubChem BioAssay AID759 (NMMLSC, 2007).
Hit rate of the full screen: of about 190,000 compounds, about 270 (0.14%) were called active. Another 2% or so got no clear call; they are omitted.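 The calls were made as follows: active = GTP binding activity at least 20% away from the 100% baseline, either lowered as inhibitor or raised as activator; inconclusive = flagged as likely green fluorescent, judged across all proteins in the well; inactive = the rest.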 This excerpt belongs to a sample that is enriched for actives.

Molecular target: GTPase HRas (Homo sapiens) (UniProt P01112)
Sequence (P01112 whole entry, looked up): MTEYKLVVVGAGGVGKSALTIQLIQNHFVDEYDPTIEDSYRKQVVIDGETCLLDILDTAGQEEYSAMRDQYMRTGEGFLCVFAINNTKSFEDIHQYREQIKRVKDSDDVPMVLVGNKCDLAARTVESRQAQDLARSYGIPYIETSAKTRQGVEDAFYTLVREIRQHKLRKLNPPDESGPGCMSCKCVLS
Experiment: HRas wt fluorescent GTP binding changes, either direction – biochemical, wildtype, bead-based flow cytometry, multiplex, primary screen (AID 759);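 also: 0% = unlabeled GTP competition control and 100% = no-compound control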
Conditions: GST-Ras wt beads, Bodipy-FL-GTP binding, at 10 µM, actives lie on both sides

GTP binding activity, active:
O=C(OCC1O[C@@H](OC(=O)c2cc(O)c(O)c(O)c2)[C@@H](OC(=O)c2cc(O)c(O)c(O)c2)[C@@H](OC(=O)c2cc(O)c(O)c(O)c2)[C@@H]1OC(=O)c1cc(O)c(O)c(O)c1)c1cc(O)c(O)c(O)c1 (some centres undefined) 79%, CCOC(=O)c1nc(Nc2ccc(C(=O)OC)cc2)c2ccccc2n1 77%, O=c1/c(=C/c2ccc(CNS(=O)(=O)c3ccccc3)o2)sc2n1CCN=2 78%, O=C(O)/C=C/c1cn(Cc2ccccc2)nc1-c1cccs1 120% [activator], COc1ccc(/C=N/Nc2ncnc3sc4c(c23)CCCC4)cc1O 71%, Cc1ccc(CSc2nc3[nH]ncc3c(=O)[nH]2)cc1 78%, C=CCN(CC=C)S(=O)(=O)c1ccc(C(=O)Nc2nc3c(s2)CCc2ccccc2-3)cc1 32%

GTP binding activity, inactive:
COCCN(CCOC)S(=O)(=O)c1ccc(C(=O)Nc2nc3c(s2)CCc2ccccc2-3)cc1 104%, Cc1cccc(-n2c(Cc3cc(=O)[nH]c(=O)[nH]3)nnc2SCC(=O)Nc2cccc(C(F)(F)F)c2)c1 102%, COC(=O)c1nc(NC(=O)c2ccc(F)cc2)n[nH]1 98%, CSc1ncccc1C(=O)NC1CCCCCC1 98%, Cc1ccccc1C(=O)Nc1ccc(N2CCCCCC2)cc1 96%, Cc1[nH]c2c(C(=O)N3CCCC(CCC(=O)NCc4ccccc4F)C3)cccc2c1C (centres undefined) 106%, Cc1sc2c(c1C)c(=O)n(-c1ccccc1)c(=O)n2CC(=O)NCC1CCCO1 (centres undefined) 98%, CCCCn1c(N)c(N(CC)C(=O)/C=C/c2ccco2)c(=O)[nH]c1=O 99%, Cc1ccc(NC(=O)c2oc3ccccc3c2C)c([N+](=O)[O-])c1 101%, CCc1ccc(CN(C)Cc2nc(Cc3ccccc3)no2)nc1 98%, COc1ccc(N2CCN(CCCNC(=O)C3CCN(S(=O)(=O)N4CCOCC4)CC3)CC2)cc1 96%, COc1ccc(C(=O)NC(=S)Nc2ccc(Cl)cn2)cc1OC 99%, O=C(O)c1ccc2c3c(cccc13)C(=O)N(OS(=O)(=O)c1ccccc1)C2=O 84%, Cc1ccc(NC(=S)NC(=O)c2ccc(-c3ccccc3)cc2)c(C)c1 100%, COCCCNC(=S)N1CCCC(c2nc3cc(C)c(C)cc3[nH]2)C1 (centres undefined) 95%, Nc1nnc(SCn2nnc3ccccc3c2=O)s1 95%, CCn1c(SCc2cc(=O)n3ccsc3n2)nc2ccccc21 102%, O=C(COC(=O)c1cnccn1)Nc1cccc2ccccc12 96%, Cc1cccc(C(=O)Nc2ccc3c(c2)C(=O)N(CC(C)C)C3=O)c1 96%, Cc1ccc(S(=O)(=O)N(C)c2ccc(OCC(=O)NC3=NCCS3)cc2)cc1 99%, S=c1ccc2ccccc2[nH]1 98%, Cc1noc(C)c1COc1cccc(C(=O)Nc2cccnc2)c1 97%, CN(C)C(=O)CSc1n[nH]c(-c2ccco2)n1 94%, Cc1ccc(CC(=O)Nc2cccc(C#N)c2)cc1 98%, CCOCC(=O)Nc1ncc(S(=O)(=O)c2ccc([N+](=O)[O-])cc2)s1 91%, CN(C)c1ccc(NC(=O)CSc2n[nH]c(-c3ccco3)n2)cc1 94%, C=CCN1C2CCCC1CC(NC(=S)Nc1cccc(OC)c1)C2 (centres undefined) 99%, CCCN(CC(=O)Nc1ccc(C(N)=O)cc1)CC(=O)Nc1ccccc1C 96%, Nc1ccc(Cl)c(S(=O)(=O)Nc2ccccc2Cl)c1 98%, COc1ncnc2sc3c(c12)CCCC3 103%, O=C(C1CCN(S(=O)(=O)c2ccc(Br)s2)CC1)N1CCN(C2CCCCC2)CC1 95%, O=C(/C=C\c1cn(-c2ccccc2)nc1-c1cccs1)N1CCOCC1 103%, COc1cccc(NCCC(=O)c2cccc([N+](=O)[O-])c2)c1 97%, NS(=O)(=O)c1ccc(NC(=S)NNC(=O)c2cccs2)cc1 97%, O=C(Nc1ccc(Br)cn1)c1ccc([N+](=O)[O-])o1 98%, O=S(=O)(NCc1ccccc1)c1ccc(S(=O)(=O)N2CCCC2)cc1 101%, COc1ccccc1NC(=O)COC(=O)Cc1ccc(S(=O)(=O)N2CCCCC2)s1 98%, CC(=O)NC1C(OCc2ccccc2)OC(COC(C)=O)C(OC(C)=O)C1OC(C)=O (centres undefined) 102%, O=C(Nc1ccc(N2CCN(C(=O)C3CC3)CC2)cc1)c1cccs1 95%, CCSc1sc(CC)cc1C=O 97%, COc1ccccc1CC(NC(C)=O)C(=O)NC1CCN(C(=O)Nc2ccccc2Cl)CC1 (centres undefined) 101%, CC(=O)Nc1ccc(NC(=O)COc2ccc(S(=O)(=O)NC(C)c3ccccc3)cc2)cc1 (centres undefined) 114%, C=CCNc1nc(Nc2ccc(Cl)cc2)nc(OC)n1 104%, C=CCn1c(COc2ccc(F)cc2)nnc1SCC(=O)Nc1cccc(S(N)(=O)=O)c1 96%, Oc1cccc2ccc(/C=C/c3ccc(Br)s3)nc12 100%, C=CCNC(=O)CC12CC3CC(C1)CC(CC(=O)NCC=C)(C3)C2 99%, CCc1ccc(CN2C(=O)c3ccccc3C2C(=O)NCC2CCCO2)cc1 (centres undefined) 96%, Cc1ccc(S(=O)(=O)N2CCN(C(=O)c3cccs3)CC2)cc1 93%, O=C(O)CCCCCNc1ncnc2ccc(Br)cc12 97%, CC(=O)N(CN1C(=O)C2C3C=CC(C3)C2C1=O)c1cccc(Cl)c1 (centres undefined) 93%, COc1ccc(OCC(=O)NNC(=O)c2cccc(C)c2)cc1 97%, O=C(NCc1nnc(SCC(=O)N2CCC(Cc3ccccc3)CC2)o1)c1ccco1 98%, CCc1ccc(NC(=O)C(=O)N/N=C(\C)CC(=O)NCCOC)cc1 96%, COc1cc(/C=N/Nc2ccc(C)cc2)cc(Br)c1O 96%, O=C(O)CC1S/C(=N\N=C/c2ccccc2O)N(c2ccc(O)cc2)C1=O (centres undefined) 97%, COc1ccc(O)c(C(=O)c2cnc3c(c2)c(-c2ccc(F)cc2)c(C#N)c(=O)n3C)c1 95%, CCOC(=O)c1cc2c(=O)[nH]c(C(Cl)(Cl)Cl)nc2o1 100%, CCC(=O)/C(=C(/O)c1ccccc1)c1nc2ccccc2[nH]1 98%, COc1ccc(C(=O)NC(Cc2ccc(OC(=O)c3ccc(OC)cc3)cc2)C(=O)O)cc1 (centres undefined) 90%, C=C(C)CNC(=S)N/N=C/c1ccccc1OCC(=O)O 95%, Cc1ccc(NC(=O)CSc2nc(CSc3ccc(C)cc3)cc(=O)[nH]2)cc1 95%, O=C(c1ccncc1)c1ccc([N+](=O)[O-])cc1 94%, O=C(NC(=S)Nc1ccc(S(=O)(=O)N2CCOCC2)cc1)c1ccccc1[N+](=O)[O-] 95%, CSc1ncccc1C(=O)OCc1ccc(Br)cc1 96%, CN(Cc1cc2cc(F)ccc2[nH]1)Cc1nc(-c2cnccn2)no1 98%, Nn1c(SCC(=O)Nc2nccs2)nncc1=O 96%, Cc1[nH]c2ccccc2c1-c1ccc(Cl)nn1 96%, CCOC(=O)c1cnc2c(c(C)nn2CC)c1Cl 96%, CC(C)(C)C(=O)N(Cc1ccccc1)c1ccccn1 95%, CNC(=S)NNC(=O)c1cccn(Cc2ccccc2)c1=O 97%, CCc1ccc(Nc2nnc(SCC(=O)c3ccc4c(c3)NC(=O)CO4)s2)cc1 99%, CCn1cc(-c2cc(C(=O)O)on2)c(C)n1 95%, COc1cc(/C=C2/C(=O)ON=C2C)ccc1OCc1cccc(F)c1 91%, Cc1nc(CN2CCN(C(=O)CCc3nnc(Cc4c[nH]c5ccccc45)o3)CC2)cs1 95%, COC(=O)c1ccc(NC(=O)c2cc(Cl)ccc2OC)cc1 96%, O=C(CN(C(=O)c1csnn1)c1cccc(F)c1)NCc1ccc(F)cc1 99%, CSc1ccc(/C=N\NC(=O)CC(=O)NC(C)C)cc1 94%, C=CCN(CC=C)S(=O)(=O)c1ccc(C(=O)Nc2sc3c(c2C(N)=O)CCCCC3)cc1 103%, CCSc1nc(C)c(CCOc2cccc(C)c2)c(=O)[nH]1 98%, Cc1nn(CC#N)c(=O)n1N(C)c1ncc(C(F)(F)F)cc1Cl 99%, NNC(=O)c1cnn(-c2ccccc2)c1C(F)(F)F 98%, COc1cc(C(=O)Nc2cc(C(F)(F)F)ccc2-n2cncn2)cc(OC)c1OC 96%, COc1c(C)cc(C(=O)C2CCCN(S(=O)(=O)c3c(C)noc3C)C2)cc1C (centres undefined) 96%, Nc1ccc(S(=O)(=O)Nc2nccc(/C=C/c3ccc(Br)s3)n2)cc1 91%, O=C(Nc1ccc(-c2ccc3nncn3n2)cc1)C1CCCCC1 99%, COc1ccc(S(=O)(=O)Nc2cccnc2)c(Cl)c1Cl 93%, Cc1cccc(C(=O)N2CCC(c3nc4ccccc4s3)CC2)c1 95%, O=C(CC1C(=O)NCCN1CC(c1ccccc1)c1ccccc1)NCCc1cn[nH]c1 (centres undefined) 99%, Cc1ccc2c(Cl)c(C(=O)Nc3nn[nH]n3)sc2c1 100%, O=C(Nc1ccc(N2CCOCC2)cc1)c1ccc2c(c1)OCO2 99%, CCOC(=O)C1CCCN(C(=O)/C=C/c2ccc(OC)cc2)C1 (centres undefined) 91%, CC(=O)c1ccc(N=C2SCCCN2C(=O)C2CCCCC2)cc1 97%
